Screen size: about 48,000 compounds; about 13,000 (27%) showed an effect of 50% or more. The list shows a part of the results.
The compounds below were run on Wolbachia pipientis (assay: Anti-Wolbachia Cell-Based Screen). Settings: 5 µM.
Format: functional
Set-up: scale not given: in the data most compounds retested in dose-response had high values

| SMILES | Percent Effect |
| --- | --- |
| Cc1cc(C(=O)NCC2OCCc3cn(CC4CC4)nc32)c(C)[nH]1 (configuration not stated) | 99.34% |
| O=C1N(c2ccc(F)cc2)Cc2n[nH]c(=O)n21 | 2.178% |
| O=C(NCCc1ccccn1)NC1CCN(c2ccccc2)C1=O (configuration not stated) | 10.23% |
| COC(=O)c1cccc(C(=O)N2CCN(c3cc(C)ccc3C)CC2)n1 | 123.5% |
| COc1coc(C(=O)Nc2nc(-c3cccnc3)cs2)cc1=O | 125.3% |
| O=C(O)c1cccnc1CN1CCCCC1CCc1ccccn1 (configuration not stated) | 108.5% |
| Cc1cnc(C)c(N2CCC(Cc3ccccc3Cl)(C(=O)O)CC2)n1 | 2.277% |
| CS(=O)(=O)N1Cc2nccn2CC(CNC(=O)c2cccnc2)C1.O=C(O)C(F)(F)F (configuration not stated) | -1.051% |
| O=c1oc(-c2cccs2)nn1CC(O)c1ccccc1 (configuration not stated) | 2.258% |
| Cc1ccsc1C(=O)N1C[C@@H](C(=O)O)[C@H](C(C)C)C1 | 117.1% |
| CCCN(CCc1ccccn1)C(=O)Cn1cnnn1 | 104.6% |
| O=c1n(CCNCc2ccc(-c3ccccc3)cc2)nc2ccccn12 | 92.23% |
| COC(=O)C(C)N(Cc1cc(C)on1)C1CC1 (configuration not stated) | -2.266% |
| CC(C)CCc1noc(CN2CCCN(C(=O)c3ccco3)CC2)n1 | -6.659% |
| CCCc1nn(Cc2csc(C(C)C)n2)c(=O)o1 | -6.237% |
| O=C(NCc1cnc2n1CCN(Cc1nccs1)C2)c1ccno1.O=C(O)C(F)(F)F | -12.49% |

| SMILES | Percent Effect |
| --- | --- |
| O=C(c1cc(Cl)c2c(c1)OCO2)N1CCN(c2ccccn2)CC1 | -15.08% |
| Cc1cnccc1N1CCCN(C(=O)CCCn2ccnc2C)CC1 | -4.474% |
| CC(NC(=O)c1cc(N2CCNC2=O)ccc1F)c1ccc(F)cc1 (configuration not stated) | -0.5858% |
| CN(Cc1ncnn1C)C1CCN(c2sccc2C#N)C1=O (configuration not stated) | 7.621% |
| Cc1n[nH]c(C)c1CCc1ccc(S(C)(=O)=O)cc1 | 1.11% |
| CC(C)c1nnc(NCc2cc3n(n2)CCNC3)s1 | 7.297% |
| Cc1cccc(CN2CCN(C(=O)c3cc(C4CC4)[nH]n3)CC2)c1 | 106.2% |
| CC(C)c1noc(CCC(=O)N(CC2CCOC2)C2CC2)n1 (configuration not stated) | 6.067% |
| N#Cc1ccnc(N2CCN(CC(O)c3ccccc3)CC2)c1 (configuration not stated) | -34.32% |
| COc1cccc(S(=O)(=O)CCN2CCC3(CC2)OCCO3)c1 | -7.046% |
| Cc1ccc(N2CCCC(N3CCC(N(C)C)CC3)C2=O)cc1 (configuration not stated) | 3.726% |
| C[S+]([O-])c1nncn1CC(=O)c1ccc(Cl)c(Cl)c1 (configuration not stated) | 17.05% |
| CSc1ncccc1C(=O)N1C[C@H]2CC[C@@H]1CN(CC(=O)N(C)C)C2 | -12.01% |
| CCCc1noc(CN2CCC(C(=O)Nc3cnn(CC)c3)CC2)n1 | 112.1% |
| Cc1csc(CNc2ccc(-c3nc(C4CC4)no3)cn2)n1 | 8.683% |
| CNC(=O)c1sccc1S(=O)(=O)Nc1ccc(C)cc1 | 10.06% |

Reference: ChEMBL document CHEMBL3988442, “University of Dundee, Small-Polar-MMV Screening Library” (2021)
